From PubChem BioAssay AID651800 (The Scripps Research Institute Molecular Screening Center, 2012)
About 1,300 (0.36%) of roughly 360,000 compounds were called active. This is one part of a sample in which actives are shown more often than they occur. A number with no mark means an inactive call. No stated cut-off is given here; in the data, active means inhibition above about 19%; inactive means the rest.

What follows are compounds tested on T-cell receptor (TCR) (assay: inhibitors of human TCR-CD3 interaction, primary screen, biochemical, fluorescence, TAMRA-labeled TCR probe (AID 651800;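 further: recombinant mutant TCR 2C K166C tagged with TAMRA read by polarization; 0% = receptor in buffer alone and 100% = receptor with positive control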)). Conditions: at 9.4 µM, active compounds read high.

Row | SMILES | inhibition
1 | C=CC1=C(C(=O)O)N2C(=O)[C@@H](NC(=O)/C(=N/OCC(=O)O)c3csc(N)n3)[C@H]2SC1 | 25.6% (active)
2 | COC(=O)[C@]12C[C@H](CC(=O)NCCCCc3ccccc3)C(=O)N(Cc3ccc4c(c3)OCO4)C1=C[C@H](C(C)(C)C)O[C@@H]2C | -0.56%
3 | O=c1[nH]c(-c2ccccc2)cn1C1CCN(Cc2ccc(-c3nc4ccc(F)cc4nc3-c3ccccc3)cc2)CC1 | 12%
4 | Nc1nc2c(ncn2[C@@H]2O[C@H](C(=O)N[C@H](Cc3ccccc3)C(=O)NCC3CCCCC3)[C@@H](O)[C@H]2O)c(=O)[nH]1 | -5.72%
5 | COCCNC(=S)N(C)[C@H]1C[C@H]2c3[nH]c4ccccc4c3CCN2C[C@H]1[C@H](C)O | 10.3%
6 | Cc1c(CCC(=O)O)c(=O)oc2c(C)c(OCc3ccccc3Cl)ccc12 | -7.63%
7 | O=S1(=O)c2ccc(Br)cc2-n2nncc2CN1Cc1cccc(Cl)c1 | 3.21%
8 | C=CCN1C(=O)N(Cc2ccccc2)c2ccccc2S1(=O)=O | -2.76%
9 | CN(C(=O)COC(=O)c1cc(-c2ccco2)nc2ccccc12)C1CCS(=O)(=O)C1 (stereo not drawn) | 30.6% (active)
10 | Nc1nc2c(ncn2[C@@H]2O[C@H](C(=O)N[C@@H](Cc3ccccc3)C(=O)NCc3ccccc3)[C@@H](O)[C@H]2O)c(=O)[nH]1 | -1.96%
11 | CCn1c(=S)[nH]c2cc(S(=O)(=O)N3CCOCC3)ccc21 | 1.36%
12 | C=CC1=CCN(S(=O)(=O)C(C)(C)C)[C@@H]1CCO | 5.24%
13 | O=S(=O)(O)c1cc2onnc2c2ccccc12 | 28.6% (active)
14 | Cc1cc2occ(CC(=O)NNC(=O)c3ccccc3F)c2cc1C | 2.71%
15 | Cc1ccc(C)c(CN2CCC(CNC(=O)C3CCCN(c4ncnc5c4nc4n5CCCCC4)C3)CC2)c1 (stereo not drawn) | -2.34%
16 | Cc1noc(C)c1NC(=O)Nc1ccc2c(c1)C(=O)N([C@H](C)CO)C[C@H](C)[C@H](CN(C)Cc1ccncc1)OCCCC[C@@H](C)O2 | 7.13%
17 | Cc1ccc(CNC(=O)COc2ccc3c(c2)CCC3)cc1 | 1.31%
18 | Cc1ccc(N)cc1CN1CCN(c2ncc(Cc3ccccc3)cn2)CC1 | 3.41%
19 | O=C(NS(=O)(=O)c1cccs1)[C@H]1O[C@@H](n2ccc(=O)[nH]c2=O)[C@H](O)[C@@H]1O | -0.49%
20 | COc1ccc(C(=O)NCCSc2ccccc2C)cc1 | -0.19%
21 | COc1cc2ccc(C(C)=O)c(O)c2cc1OC | -7.1%
22 | COC(=O)[C@]12C[C@H](CC(=O)NCc3ccccc3)C(=O)N(CCC3=CCCCC3)C1=C[C@H](C(C)(C)C)O[C@@H]2C | -4.03%
23 | CC12CCC(C(=O)N(NC(=O)c3ccccc3O)C1=O)C2(C)C (stereo not drawn) | 33.6% (active)
24 | COC(=O)C1=C(C)N(Cc2cccc(C(F)(F)F)c2)C(=NCc2cccc(C(F)(F)F)c2)NC1c1ccccc1C(F)(F)F (stereo not drawn) | 7%
25 | COC(=O)C1=C(C)N(Cc2ccccc2C(F)(F)F)C(=NCc2ccc(C(F)(F)F)cc2)NC1c1ccc(F)cc1 (stereo not drawn) | 10.2%
26 | Cc1[nH]c2ccccc2c1CC(=O)Nc1ccc(Nc2cccnc2)c(-c2cccc(Cl)c2)c1 | 7.27%

Row | SMILES | inhibition
27 | COc1cccc(CNC(=O)[C@H]2CCCN2C(=O)[C@H]2CCCN2C(=O)C2CCCCC2)c1 | -0.26%
28 | O=[N+]([O-])c1ccc(C=Nc2ccc(Cl)cc2Cl)s1 | -1.69%
29 | COc1ccccc1C(=O)c1ccccc1C(=O)c1ccccc1 | -2.38%
30 | O=C(Nn1c(SCc2ccc([N+](=O)[O-])cc2)nc2ccccc2c1=O)c1ccc(F)cc1 | 4.61%
31 | C[C@@H](NC(=O)OC(C)(C)C)c1nnc(S(=O)(=O)Cc2ccccc2)o1 | 6.57%
32 | COC(=O)c1cc2c(c3c4ccccc4n(S(=O)(=O)c4cccc(C)c4)c13)C(=O)N(Cc1ccccc1)C2 | -0.99%
33 | CCOC(=O)C(C)n1nc(-c2ccccc2)c2ccccc2c1=O (stereo not drawn) | 1.19%
34 | Cc1ncc(CO)c(/C=N/NC(=O)c2cccc(S(=O)(=O)N3CCCC3)c2)c1O | 27.1% (active)
35 | Cc1ccc(C(=O)N/C(=C\c2cccs2)C(=O)NCCc2ccccn2)cc1C | 2.48%
36 | O=C(NCc1ccccc1)[C@H]1CCCN1C(=O)[C@@H]1CCCN1C(=O)c1ccc(Cl)cc1Cl | 5.28%
37 | C=CC1=C(C(=O)O)N2C(=O)[C@@H](NC(=O)/C(=N\OCC(=O)O)c3csc(N)n3)[C@H]2SC1 | 4.98%
38 | Cc1cc(Br)cn2c(Cc3ccccc3C(F)(F)F)c(-c3ccc(C#N)cc3)nc12 | 4.41%
39 | CC(c1ccccc1)n1c(NCCCn2ccnc2)nc2c1c(=O)[nH]c(=O)n2C (stereo not drawn) | 5.62%
40 | CCOC(=O)C1CSCCS(=O)(=O)N1Cc1ccc(Cl)cc1 (stereo not drawn) | -6.78%
41 | O=c1[nH]n(-c2ccc([N+](=O)[O-])cc2)c(=O)c2ccccc12 | 57% (active)
42 | Cc1ccc(CCC(=O)Nc2ncc(Cc3cc(Cl)ccc3Cl)s2)o1 | -1.49%
43 | COc1ccc(N2CCN(C(=O)COc3ccc4c(C)cc(=O)oc4c3)CC2)cc1 | 4.22%
44 | Oc1ccc(/C=N/N(Cc2ccccc2)c2ccccc2)cc1 | 7.05%
45 | O=C(NNC1=NCCC1)c1cccc(S(=O)(=O)N2CCCCC2)c1 | -7.2%
46 | Cc1ccc2nc(-c3ccc(NC(=O)CN(C)S(=O)(=O)c4ccccc4)cc3)sc2c1 | 8.35%
47 | NCCN1CCN2C(=O)CN(C(=O)c3ccccc3)CC12 (stereo not drawn) | -1.77%
48 | CN(C)c1ccc(/C=N/NC(=O)C(O)c2ccc(Br)cc2)cc1 (stereo not drawn) | 4.89%
49 | COc1ccc(NS(=O)(=O)c2cc(NC(=O)c3ccc(S(=O)(=O)N(C)C)cc3)ccc2N2CCOCC2)cc1 | 1.69%
50 | COc1ccccc1CCC(=O)NNC(=O)c1ccncc1 | 1.16%
51 | CCCC1OC23CCCCC2C(C#N)(C#N)C1(C#N)C(=N)O3 (stereo not drawn) | 24.9% (active)
52 | O=C(NNC(=O)c1cc(S(=O)(=O)N2CCCCC2)ccc1Cl)c1ccccc1O | 16.6%

Row | SMILES | inhibition
53 | COc1ccc(-c2c(-c3cc(OC)cc(OC)c3)n(C)c3ccc(-c4ccn[nH]4)cc23)cc1 | 23.9% (active)
54 | CCCCOCC1CN(CCCC)S(=O)(=O)c2c(Oc3ccc(F)cc3)cccc2O1 (stereo not drawn) | 0.77%
55 | C=CCn1c(=O)c(C(=O)Nc2ncccc2O)c(O)c2ccccc21 | 29.1% (active)
56 | COc1ccc(/C(N)=N/OC(=O)CCCc2ccccc2)cc1 | 3.62%
57 | Nc1ncnc2c1ncn2[C@@H]1O[C@H](C(=O)N[C@@H](CCc2ccccc2)C(=O)NCC(=O)N2CCOCC2)[C@@H](O)[C@H]1O | 10.8%
58 | Cc1ccccc1C(=O)NNC(=O)CN1C(=O)c2ccccc2C1=O | -5.72%
59 | O=C(Nc1ccccc1)c1cc2ccccc2[nH]1 | -3.23%
60 | O=C(N[C@H](Cc1ccccc1)C(=O)N1CCCN(Cc2cccs2)CC1)[C@H]1O[C@@H](n2ccc(=O)[nH]c2=O)[C@H](O)[C@@H]1O | -1.23%
61 | COC(=O)C1=C(C)N(Cc2ccccc2C(F)(F)F)C(=NCc2ccc(OC)cc2)NC1c1cccc(C(F)(F)F)c1 (stereo not drawn) | 6.08%
62 | CN1C(=O)C2CC(O)C(SC3CC4C(=O)N(C)C(=O)C4CC3O)CC2C1=O (stereo not drawn) | 0.12%
63 | Cc1ccc(S(=O)(=O)NCCC(=O)NNC(=O)C2COc3ccccc3O2)cc1 (stereo not drawn) | -2.9%
64 | O=C(Nc1cccc(-c2nc3ccccc3[nH]2)c1)c1ccc(C(=O)Nc2cccc(-c3nc4ccccc4[nH]3)c2)cc1 | 26.7% (active)
65 | COc1ccccc1N(CC(=O)N1CCCCC1)S(=O)(=O)c1ccccc1 | 3.6%
66 | COc1ccccc1C(=O)Nn1cnnc1 | -2.57%
67 | COC(=O)N1Cc2ccnnc2CC1c1ccccc1Br (stereo not drawn) | 12%
68 | COc1ccc(C2(CNC(=O)Cc3ccc(OC)c(OC)c3)CCCC2)cc1 | 8.2%
69 | Cc1c(CC(=O)N2CCN(C(=O)C3COc4ccccc4O3)CC2)c(=O)oc2c(O)c(O)ccc12 (stereo not drawn) | 82.2% (active)
70 | CN1CCN(/N=C/c2ccc(C#N)cc2)CC1 | 51.9% (active)
71 | Clc1cccc2c1C1CC2CCN1Cc1ccccc1 (stereo not drawn) | -2.68%
72 | Cc1cc(OCCCC(=O)Nc2cc(S(=O)(=O)N3CCOCC3)ccc2N2CCOCC2)ccc1Cl | 0.46%
73 | Nc1ncnc2c1ncn2[C@@H]1O[C@H](C(=O)N[C@@H](CCc2ccccc2)C(=O)N2CCCN(Cc3cccs3)CC2)[C@@H](O)[C@H]1O | 3.68%
74 | Cc1cc2c(nc1C)CCCN2C | -1.06%
75 | N#Cc1ccc(-c2nc3cc(C#N)c(C#N)cc3nc2-c2ccccc2)cc1C#N | 10.9%
76 | COC(=O)c1c(-c2ccc(OC)cc2)c2c(c3c4cc(OC)ccc4n(S(=O)(=O)c4ccc(F)cc4)c13)C(=O)N(C)C2 | -4.92%
77 | CCOCC(=O)NCc1ccc2c(c1)cc(C)n2C | 28.4% (active)
78 | CCCCCCCCN1C(=O)[C@@H](CC(=O)NCc2ccccc2)C[C@@]2(C(=O)OC)C1=C[C@H](C(C)(C)C)O[C@@H]2C | -4.58%
